# Data: PubChem BioAssay (NCATS)
# Inconclusive results are not listed. Where a call stands in place of a potency, no number is given. Activity calls are given as the source filed them. Calls follow the shape of the dose curve; as a rule, active = well fitted inhibition curve with a large enough effect; inconclusive = small, poorly fitted or top-dose-only effect; inactive = flat fitted curve, though single readings scatter.
# Assays:
# Experiment in all cases: qHTS profiling for inhibitors of Plasmodium falciparum proliferation (AID 504749); also: nearly all actives have a fitted effect of over 60% in size
# Conditions in all cases: P. falciparum in erythrocytes, SYBR Green DNA, 72 h; series mostly up to 28.7 µM
# 3D7 = test system: 3D7
# Outline: (§1)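 Quantitative HTS: compounds pinned into medium, infected erythrocytes added (0.3% parasitemia, 2.5% hematocrit), 72 h culture at 37 C under 5% CO2. Saponin/Triton lysis with SYBR Green I, overnight RT, then fluorescence read.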
# C2A = test system: C2A
# Outline: as §1
# CP194 = test system: CP194
# Outline: as §1
# CP201 = test system: CP201
# Outline: as §1
# CP237 = test system: CP237
# Outline: as §1
# CP250 = test system: CP250
# Outline: as §1
# CP256 = test system: CP256
# Outline: as §1
# CP269 = test system: CP269
# Outline: as §1
# CP315 = test system: CP315
# Outline: as §1
# CP329 = test system: CP329
# Outline: as §1
# DIV30 = test system: DIV30
# Outline: as §1
# JCK = test system: JCK
# Outline: as §1
# P94_40 = test system: P94_40
# Outline: as §1
# PAD = test system: PAD
# Outline: as §1
# PC15 = test system: PC15
# Outline: as §1
# SC27B = test system: SC27B
# Outline: as §1
# TAB109 = test system: TAB109
# Outline: as §1
# TAB113 = test system: TAB113
# Outline: as §1
# TAB165 = test system: TAB165
# Outline: as §1
# CP305 = test system: CP305
# Outline: as §1
# Potency is read from the fitted curve at half-maximal effect.
SMILES,Potency (3D7),Potency (C2A),Potency (CP194),Potency (CP201),Potency (CP237),Potency (CP250),Potency (CP256),Potency (CP269),Potency (CP315),Potency (CP329),Potency (DIV30),Potency (JCK),Potency (P94_40),Potency (PAD),Potency (PC15),Potency (SC27B),Potency (TAB109),Potency (TAB113),Potency (TAB165),Potency (CP305)
CO/N=C(/C(=O)N[C@@H]1C(=O)N2C(C(=O)O)=C(CSC(=O)c3ccco3)CSC12)c1csc(N)n1 (stereo partly drawn),inactive,inactive,inactive,inactive,inactive,inactive,inactive,inactive,inactive,inactive,inactive,inactive,inactive,inactive,inactive,inactive,inactive,inactive,inactive,
C=C1/C(=C\C=C2/CCC[C@]3(C)[C@@H]([C@H](C)/C=C/[C@@H](O)C4CC4)CC[C@@H]23)C[C@@H](O)C[C@@H]1O,inactive,inactive,inactive,inactive,inactive,,inactive,inactive,inactive,inactive,inactive,inactive,,inactive,inactive,inactive,inactive,inactive,,inactive
C[C@]12CC[C@@H]3c4ccc(O)cc4C[C@@H](CCCCCCCCCS(=O)CCCC(F)(F)C(F)(F)F)C3[C@@H]1CC[C@@H]2O (stereo partly drawn),10 µM (active),10 µM (active),,,5.01 µM (active),,,,inactive,,3.79 µM (active),17.8 µM (active),5.62 µM (active),3.98 µM (active),11.2 µM (active),2.82 µM (active),10 µM (active),4.47 µM (active),2.24 µM (active),10700 nM (active)
CC(=O)O[C@]1(C(C)=O)CCC2C3CCC4=CC(=O)CCC4(C)C3(F)C(O)CC21C (stereo partly drawn),inactive,inactive,inactive,inactive,inactive,inactive,inactive,inactive,inactive,inactive,inactive,inactive,inactive,inactive,inactive,inactive,inactive,inactive,inactive,inactive
C#C[C@@]1(O)CC[C@@H]2[C@H]3CCC4=C/C(=N\O)CC[C@H]4[C@@H]3CC[C@]21CC,inactive,inactive,,inactive,inactive,inactive,inactive,inactive,inactive,inactive,inactive,inactive,inactive,inactive,inactive,inactive,inactive,inactive,inactive,inactive
C=C(CC[C@@H](C)[C@H]1CCC2[C@]1(C)CC[C@]13C[C@@]14CCC(OC(=O)/C=C/c1ccc(O)c(OC)c1)C(C)(C)[C@@H]4CC[C@@]23C)C(C)C (stereo partly drawn),inactive,inactive,inactive,inactive,inactive,inactive,inactive,inactive,inactive,inactive,inactive,inactive,inactive,inactive,inactive,inactive,inactive,inactive,inactive,inactive
C[C@]12CC[C@@H]3c4ccc(O)cc4CC[C@H]3[C@@H]1CCC2OC(=O)CCC1CCCC1 (stereo partly drawn),,inactive,inactive,inactive,,inactive,inactive,inactive,inactive,inactive,inactive,inactive,inactive,,,inactive,inactive,inactive,inactive,inactive
OC[C@@H](O)C(O[C@@H]1O[C@@H](CO)[C@H](O)[C@H](O)[C@H]1O)[C@H](O)[C@@H](O)CO (stereo partly drawn),inactive,,inactive,inactive,inactive,inactive,inactive,inactive,inactive,inactive,inactive,inactive,inactive,inactive,inactive,inactive,inactive,inactive,inactive,inactive
COC(=O)C1C2CC3c4[nH]c5cc(OC)ccc5c4CCN3CC2CC(OC)C1OC (stereo not drawn),inactive,inactive,inactive,inactive,inactive,inactive,inactive,inactive,inactive,inactive,,inactive,inactive,inactive,inactive,inactive,inactive,inactive,inactive,inactive
Clc1ccc(CS[C@@H](Cn2ccnc2)c2ccc(Cl)cc2Cl)cc1,2.82 µM (active),,5.1 µM (active),,1.78 µM (active),,,6.42 µM (active),,,3.22 µM (active),,3.55 µM (active),3.16 µM (active),3.55 µM (active),2.82 µM (active),3.55 µM (active),,0.708 µM (active),
N#C/C(=C1/SCC(c2ccccc2Cl)S1)n1ccnc1 (stereo not drawn),inactive,inactive,inactive,inactive,inactive,inactive,inactive,inactive,inactive,inactive,inactive,inactive,inactive,,inactive,,inactive,inactive,12.6 µM (active),inactive
CC(=O)CC(c1ccccc1)C1C(=O)Oc2ccccc2C1=O (stereo not drawn),inactive,inactive,inactive,inactive,inactive,inactive,inactive,inactive,inactive,inactive,inactive,inactive,inactive,inactive,inactive,inactive,inactive,inactive,inactive,inactive
CC(CN1CC(=O)NC(=O)C1)N1CC(=O)NC(=O)C1 (stereo not drawn),inactive,inactive,inactive,inactive,inactive,inactive,inactive,inactive,inactive,inactive,inactive,inactive,inactive,inactive,inactive,inactive,inactive,inactive,inactive,inactive
C[C@@H]1CC2C3CCC4=CC(=O)C=C[C@]4(C)[C@@]3(F)[C@@H](O)C[C@]2(C)[C@@]1(O)C(=O)COC(=O)c1cccc(S(=O)(=O)O)c1 (stereo partly drawn),inactive,inactive,inactive,inactive,inactive,inactive,inactive,inactive,inactive,inactive,inactive,inactive,inactive,inactive,inactive,inactive,inactive,inactive,inactive,inactive
COc1cc(/C=C2\CCC/C(=C\c3ccc(O)c(OC)c3)C2=O)ccc1O,11.2 µM (active),,,,14.1 µM (active),10 µM (active),,10.7 µM (active),19 µM (active),,8.49 µM (active),10 µM (active),12.6 µM (active),7.08 µM (active),12.6 µM (active),11.2 µM (active),12.6 µM (active),8.91 µM (active),12.6 µM (active),
CCCSS/C(CCO)=C(/C)N(C=O)Cc1cnc(C)nc1N,inactive,inactive,inactive,inactive,inactive,inactive,inactive,inactive,inactive,inactive,inactive,inactive,inactive,inactive,inactive,inactive,inactive,inactive,,inactive
C=C1C(n2cnc3c(=O)[nH]c(N)nc32)C[C@H](O)[C@H]1CO (stereo partly drawn),,inactive,inactive,inactive,inactive,,,inactive,inactive,inactive,inactive,inactive,inactive,inactive,,inactive,,inactive,inactive,
CC(C)(C)NC[C@H](O)CSc1nc(-c2ccc(C(N)=O)s2)cs1,inactive,inactive,inactive,inactive,inactive,inactive,inactive,inactive,inactive,inactive,inactive,inactive,inactive,inactive,inactive,inactive,inactive,,inactive,inactive
CC1CCC(O)C/C1=C\C=C1/CCCC2(C)C1CCC2C(C)/C=C/C(C)C(C)C (stereo not drawn),,inactive,inactive,inactive,inactive,inactive,inactive,inactive,inactive,inactive,,inactive,,,inactive,inactive,inactive,inactive,inactive,inactive
Cc1c(C)c2c(c(C)c1O)CCC(C)(CCCC(C)CCCC(C)CCCC(C)C)O2 (stereo not drawn),inactive,inactive,inactive,inactive,inactive,inactive,inactive,inactive,inactive,inactive,inactive,inactive,inactive,inactive,inactive,inactive,inactive,inactive,inactive,inactive
CC1(C)SC2[C@@H](N=CN3CCCCCC3)C(=O)N2[C@H]1C(=O)O (stereo partly drawn),inactive,inactive,inactive,inactive,inactive,inactive,,inactive,inactive,inactive,inactive,inactive,,,inactive,inactive,inactive,,,inactive
CCC(C(=O)C(C)C(O)C(C)CCc1ccc(C)c(O)c1C(=O)O)C1OC(CC)(C2CC[C@@](O)(CC)C(C)O2)CC1C (stereo partly drawn),0.447 µM (active),0.794 µM (active),0.849 µM (active),1.07 µM (active),0.562 µM (active),1 µM (active),1 µM (active),0.757 µM (active),0.849 µM (active),757 nM (active),0.601 µM (active),8.91 µM (active),0.316 µM (active),1.26 µM (active),1.41 µM (active),0.447 µM (active),0.891 µM (active),0.891 µM (active),0.355 µM (active),675 nM (active)
CC(C)C(=O)OCC(=O)[C@@]12OC(C3CCCCC3)O[C@@H]1CC1C3CCC4=CC(=O)C=C[C@]4(C)C3[C@@H](O)C[C@@]12C (stereo partly drawn),1 µM (active),1.26 µM (active),,,1.41 µM (active),1.12 µM (active),1.12 µM (active),,,,,2.51 µM (active),0.891 µM (active),1 µM (active),1.58 µM (active),1.26 µM (active),0.708 µM (active),1.12 µM (active),0.891 µM (active),849 nM (active)
